Measured values taken from the antibiotic and cytotoxicity screens of Wong et al. (2023).
Hit rate of the full screen: of about 39,000 compounds, about 3,300 (8.5%) were called active. The entries come from a sample that favours actives as a whole.

test system: HepG2; assay: cytotoxicity call (relative viability < 0.9); settings: 10 µM

Row | Compound | cytotoxicity call
1 | C[C@@H]1CN([C@@H](C)CO)C(=O)c2cc(C#CC3(O)CCCC3)cnc2O[C@H]1CN(C)C(=O)CN(C)C | inactive
2 | C[C@@H]1CN([C@@H](C)CO)C(=O)c2cc(NC(=O)Nc3ccc(F)cc3)ccc2O[C@@H](C)CCCCO[C@H]1CN(C)C(=O)CCCN(C)C | inactive
3 | C[C@H](O)[C@H](O)[C@@H](O)[C@@H](O)/C=N/NC(=O)c1ccccn1 | inactive
4 | N[C@@H](CN1C=CC(=O)C(=O)C1)C(=O)O | inactive
5 | COc1cc2c(cc1-c1coc3c4c(c(OC)cc3c1=O)OC(C)(C)CC4)OCO2 | inactive
6 | O=C(O)CCC(=O)NCc1cccnc1 | inactive
7 | C[C@@H]1CN([C@H](C)CO)C(=O)c2cccc(NC(=O)CCCCCC(=O)Nc3ccccc3N)c2O[C@H]1CN(C)CC1CCCCC1 | active
8 | COc1ccc(NC(=O)N(C)C[C@@H]2Oc3ccc(NS(C)(=O)=O)cc3CC(=O)N([C@@H](C)CO)C[C@@H]2C)cc1 | inactive
9 | C[C@@H]1CN([C@@H](C)CO)C(=O)c2cc(NS(=O)(=O)c3ccc(Cl)cc3)ccc2O[C@@H](C)CCCCO[C@@H]1CN(C)Cc1ccncc1 | inactive
10 | O=C(CCCCCC(=O)N/N=C/[C@H](O)[C@@H](O)[C@@H](O)[C@H](O)CO)NO | inactive
11 | C[C@@H]1CCCCO[C@@H](CN(C)Cc2ccc(Cl)c(Cl)c2)[C@@H](C)CN([C@H](C)CO)C(=O)c2cc(NS(=O)(=O)c3ccc(Cl)cc3)ccc2O1 | inactive
12 | C[C@@H]1CN([C@H](C)CO)S(=O)(=O)c2ccc(C#CCC3CCCC3)cc2O[C@@H]1CN(C)C(=O)c1cnccn1 | inactive
13 | O=C(N[C@@H]1CC=CC[C@H](CC(=O)N(CCO)Cc2ccccc2)C(=O)NCC(c2ccccc2)OC1=O)OCC1c2ccccc2-c2ccccc21 (stereo not given in full) | inactive
14 | O=C1C(O)=C(C2CCC(c3ccc(Cl)cc3)CC2)C(=O)c2ccccc21 (stereo not given) | active
15 | C[C@H]1CN([C@@H](C)CO)C(=O)Cc2cc(NC(=O)Cc3ccccc3)ccc2O[C@H]1CN(C)Cc1ccc(-c2ccccc2)cc1 | active
16 | CC(CCC(=O)NCC(=O)O)C1CCC2C3C(O)CC4CC(O)CCC4(C)C3CC(O)C12C (stereo not given) | inactive
17 | CCCC#Cc1ccc2c(c1)O[C@@H](CN(C)S(=O)(=O)c1cccc(OC)c1)[C@@H](C)CN([C@@H](C)CO)S2(=O)=O | inactive
18 | CC(C)NC(=O)Nc1ccc2c(c1)C(=O)N([C@@H](C)CO)C[C@H](C)[C@@H](CN(C)C(=O)Nc1ccccc1)OCCCC[C@@H](C)O2 | inactive
19 | C[C@H]1CN([C@@H](C)CO)C(=O)c2cc(NC(=O)Nc3cccc4ccccc34)ccc2O[C@H]1CN(C)C(=O)Nc1ccccc1 | active
20 | CC(C)/C=C1\CC/C(=C\c2ccc(C(F)(F)F)cc2)C1=O | active
21 | Cc1cc(C2CCCCC2)n(O)c(=O)c1.NCCO | active
22 | O=c1[nH]cc(S(=O)(=O)N2CCN(c3ccccc3F)CC2)c(=O)[nH]1 | inactive
23 | C[C@H]1CN([C@@H](C)CO)C(=O)c2cc(NC(=O)CCC(F)(F)F)ccc2O[C@H]1CN(C)Cc1ccc(Oc2ccccc2)cc1 | active
24 | C[C@H]1CN([C@@H](C)CO)C(=O)Cc2cc(NC(=O)Nc3cccc4ccccc34)ccc2O[C@H]1CN(C)S(=O)(=O)c1ccc(Cl)cc1 | active
25 | C[C@@H]1CCCCO[C@@H](CN(C)Cc2ccc3c(c2)OCO3)[C@@H](C)CN([C@@H](C)CO)C(=O)c2cc(NS(=O)(=O)c3cccs3)ccc2O1 | inactive

Row | Compound | cytotoxicity call
26 | C[C@@H]1CCCCO[C@H](CN(C)Cc2ccc(C(=O)O)cc2)[C@@H](C)CN([C@@H](C)CO)C(=O)c2cc(NC(=O)Cc3ccccc3)ccc2O1 | inactive
27 | O=C(C[C@H]1C[C@@H]2c3cc(NC(=O)NC4CCCC4)ccc3O[C@@H]2[C@H](CO)O1)NCc1ccc(Oc2ccccc2)cc1 | active
28 | O=C(C[C@@H]1C=C[C@H](NC(=O)CN2CCOCC2)[C@@H](CO)O1)NCc1cccc(F)c1 | inactive
29 | O=C(NCc1cccc(F)c1)[C@H]1[C@H](CO)[C@H]2Cn3c(cccc3=O)[C@@H]1N2C(=O)c1cnccn1 | inactive
30 | Cc1ccc(S(=O)(=O)Nc2ccc3c(c2)C(=O)N([C@@H](C)CO)C[C@H](C)[C@H](CN(C)C(=O)C2CCCCC2)OCCCC[C@@H](C)O3)cc1 | inactive
31 | CC(C)CNC(=O)C(=O)NC(C)C | inactive
32 | O=[N+]([O-])c1ncn(Cc2ccccn2)n1 | inactive
33 | CC(C)CC#Cc1ccc2c(c1)O[C@@H](CN(C)C(=O)Cc1ccncc1)[C@@H](C)CN([C@H](C)CO)S2(=O)=O | inactive
34 | C[C@@H]1CN([C@@H](C)CO)C(=O)c2cc(NS(=O)(=O)c3ccc(Cl)cc3)ccc2O[C@@H](C)CCCCO[C@@H]1CN(C)CC1CCCCC1 | inactive
35 | C[C@@H]1CCCCO[C@@H](CN(C)C(=O)Nc2ccc(C(F)(F)F)cc2)[C@H](C)CN([C@@H](C)CO)C(=O)c2cc(NC(=O)Nc3ccc(F)cc3)ccc2O1 | inactive
36 | COCC(=O)Nc1ccc2c(c1)CC(=O)N2 | inactive
37 | C[C@@H]1CCCCO[C@@H](CN(C)C(=O)Cc2ccccc2)[C@@H](C)CN([C@H](C)CO)C(=O)c2cc(NC(=O)NC3CCCCC3)ccc2O1 | inactive
38 | COc1ccc(NC(=O)Nc2ccc3c(c2)CC(=O)N([C@@H](C)CO)C[C@H](C)[C@@H](CN(C)Cc2ccc(C(F)(F)F)cc2)O3)cc1 | inactive
39 | COc1ccc(CNC(=O)C[C@H]2C[C@@H]3c4cc(NS(=O)(=O)c5ccc(F)cc5)ccc4O[C@@H]3[C@@H](CO)O2)cc1 | inactive
40 | CCCN(C)C[C@@H]1OCCCC[C@@H](C)Oc2ccc(NC(=O)Nc3ccc(F)cc3)cc2C(=O)N([C@H](C)CO)C[C@@H]1C | inactive
41 | CC(C)NC(=O)Nc1ccc2c(c1)C(=O)N([C@@H](C)CO)C[C@@H](C)[C@@H](CN(C)Cc1ccc(-c3ccccc3)cc1)O2 | active
42 | C[C@@H]1CN([C@@H](C)CO)C(=O)Cc2cc(NC(=O)CCN3CCOCC3)ccc2O[C@H]1CN(C)Cc1ccc(C(=O)Nc2ccccc2N)cc1 | inactive
43 | COc1ccc(CN(C)C[C@H]2OCCCC[C@@H](C)Oc3ccc(NC(=O)Nc4cccc5ccccc45)cc3C(=O)N([C@H](C)CO)C[C@@H]2C)cc1 | active
44 | COc1ccc(S(=O)(=O)N(C)C[C@@H]2OCCCC[C@@H](C)Oc3ccc(NS(=O)(=O)c4cn(C)cn4)cc3C(=O)N([C@H](C)CO)C[C@@H]2C)cc1 | inactive
45 | Cc1ccc(S(=O)(=O)N(C)C[C@@H]2Oc3ccc(NS(=O)(=O)c4c(C)noc4C)cc3C(=O)N([C@H](C)CO)C[C@H]2C)cc1 | inactive
46 | C[C@@H](O)C#Cc1ccc2c(c1)O[C@@H](CN(C)C(=O)c1ccncc1)[C@@H](C)CN([C@@H](C)CO)S2(=O)=O | inactive
47 | C#CC1(O)CCC2C3CCC4=CCCCC4C3C(=C)CC21CC (stereo not given) | inactive
48 | CC(C)=CCc1c(O)cc2oc(C)cc(=O)c2c1O | inactive
49 | COCC(=O)N1C[C@@H](C)[C@@H](OC)CN(C)C(=O)c2cc(NC(=O)c3cc(C)on3)ccc2OC[C@@H]1C | inactive
50 | Cc1ccc(C(=O)N(CCCN)[C@@H](c2nc3cc(Cl)ccc3c(=O)n2Cc2ccccc2)C(C)C)cc1 | active
